# The full ranking holds about 33,000 sequences; the median of “E-score (-0.5 to 0.5)” is about -0.043, and the highest 2% start at about 0.37. For the sample, the highest values were picked, then their nearest neighbours and some sequences at random.
# Target: T1, Upc2 (UniProt Q12151)
# T1 sequence: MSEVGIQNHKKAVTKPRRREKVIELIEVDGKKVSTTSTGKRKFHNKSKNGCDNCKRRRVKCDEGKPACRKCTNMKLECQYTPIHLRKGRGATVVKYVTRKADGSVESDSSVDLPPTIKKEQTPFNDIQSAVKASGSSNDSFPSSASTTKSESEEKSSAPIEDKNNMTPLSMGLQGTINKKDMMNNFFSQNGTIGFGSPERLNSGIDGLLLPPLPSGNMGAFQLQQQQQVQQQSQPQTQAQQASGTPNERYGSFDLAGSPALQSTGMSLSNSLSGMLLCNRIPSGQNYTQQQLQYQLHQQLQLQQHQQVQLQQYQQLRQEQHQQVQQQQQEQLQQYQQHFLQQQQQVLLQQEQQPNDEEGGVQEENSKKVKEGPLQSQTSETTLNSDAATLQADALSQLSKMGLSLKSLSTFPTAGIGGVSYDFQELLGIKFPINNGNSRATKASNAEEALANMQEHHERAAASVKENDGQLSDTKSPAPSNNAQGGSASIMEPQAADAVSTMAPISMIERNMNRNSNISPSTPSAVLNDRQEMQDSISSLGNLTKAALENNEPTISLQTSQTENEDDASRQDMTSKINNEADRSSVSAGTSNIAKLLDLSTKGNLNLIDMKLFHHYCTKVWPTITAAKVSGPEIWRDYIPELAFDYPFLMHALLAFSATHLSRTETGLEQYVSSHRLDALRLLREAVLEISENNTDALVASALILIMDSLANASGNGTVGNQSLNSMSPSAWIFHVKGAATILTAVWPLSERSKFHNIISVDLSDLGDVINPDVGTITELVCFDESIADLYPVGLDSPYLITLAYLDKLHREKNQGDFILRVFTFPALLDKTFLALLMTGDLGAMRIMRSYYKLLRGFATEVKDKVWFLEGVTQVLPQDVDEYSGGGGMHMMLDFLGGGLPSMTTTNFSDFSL
# Test: PBM E-score (8-mer binding enrichment) (E-score (-0.5 to 0.5)); higher = stronger / more preferred TF binding
# Conditions: protein concentration: 200 nM; construct: GST-full length
# Experimental: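 Universal 'all 10-mer' protein binding microarrays (Agilent AMADID 015681) probed with GST-tagged S. cerevisiae TFs (full-length or DBD) made by in vitro transcription/translation (PURExpress), about 100-200 nM. Bound TF was detected with fluorescent anti-GST. Each ungapped 8-mer (which stands for itself and its reverse complement) is scored by the PBM enrichment score (E-score), a modified Wilcoxon-Mann-Whitney statistic from -0.5 to +0.5, computed with the Universal PBM Analysis Suite. Scale: above 0.35 generally sequence-specific binding.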
row,Sequence,PBM E-score
1,AACATACG,0.39
2,CGGGGGGC,0.063
3,ATGTACCG,-0.03
4,ATCGCAGC,0.085
5,ATCGTAAG,0.354
6,TAGAATGA,-0.263
7,AATCGTTA,0.292
8,CAACGATC,0.11
9,ACAATATC,0.125
10,AAGATCGG,-0.0541
11,AGTACGGA,0.224
12,GGTACAAA,0.0128
13,CGTTCCCC,0.333
14,AACGATAG,0.404
15,CCATACGA,0.473
16,AGGTCTCA,-0.221
17,ACGAGTTC,0.342
18,ACTAACCT,0.042
19,ATCAGACG,0.0965
20,ACTTATGG,-0.159
21,ATTCGCAA,-0.00304
22,AACAGATT,-0.0821
23,AAACGATA,0.459
24,CGCTTACA,0.178
25,ATTGGAAC,-0.0244

row,Sequence,PBM E-score
1,CGTTCAGC,0.396
2,TAATTACA,-0.0323
3,CATATCAG,-0.165
4,CGCCGCTC,-0.0776
5,TGTCGACA,0.063
6,GCGTAACA,0.118
7,GATCGATC,-0.03
8,CCTTGTCC,-0.205
9,ACCACGTG,0.0941
10,AGTATGGC,-0.129
11,CAATAGAA,-0.241
12,CCCTATAC,0.342
13,CGTACGCA,0.345
14,AGTTTACA,-0.0264
15,GATGGTAC,0.139
16,AATCGTAC,0.43
17,CGGACTAC,-0.113
18,GGACTACA,-0.219
19,CGGAAGTA,0.0369
20,AGTGAAAC,-0.0497
21,TATCGTCA,0.0773
22,TCGTTTCA,0.406
23,ACTCGTTC,0.46
24,AACCTCGT,0.372
25,AGTACACC,0.0771

row,Sequence,PBM E-score
1,ACGACGAG,0.367
2,CGATTTGC,-0.0413
3,ACTCGTTA,0.35
4,GGCTAACC,-0.0479
5,TACGATGA,0.433
6,CAGATACC,-0.184
7,GTACGCAA,0.247
8,GGTTCAGA,-0.186
9,AGCTACGA,0.34
10,ATCTGAAG,-0.202
11,CTCCCAAA,-0.0646
12,TACGAGCA,0.465
13,GCCGTGCA,-0.291
14,GAGTTCTA,-0.141
15,ACAGTTTC,-0.0564
16,CTATACTC,0.0215
17,CCAGAGGA,-0.256
18,TTACTGAA,0.182
19,AGCAGACC,-0.0454
20,CGTATGGC,0.413
21,AACGCTAT,0.0885
22,CAAAAGCA,0.0182
23,CACATACA,-0.107
24,AGCGAGCT,0.225
25,CTTCATCC,-0.177

row,Sequence,PBM E-score
1,CAGTTTCA,-0.223
2,ACCTGGAA,0.0285
3,TTCGACAA,0.0423
4,CGCTAAAC,0.345
5,CGTATCAG,0.381
6,GATCGTAC,0.442
7,CGCCCTAG,-0.158
8,ACGAAGGA,0.379
9,ATACGAGC,0.489
10,ATTCGTAG,0.285
11,CCGTCGTC,0.0861
12,CGTATGAC,0.42
13,ATACGATA,0.472
14,AGTCGTAG,0.291
15,CATATAAG,0.17
16,TACAGGAA,0.0741
17,CCTGGGGC,-0.165
18,CGACGACA,0.173
19,GGATGGTA,0.0248
20,AGCTTATA,0.0662
21,AAAGCATC,0.0386
22,CATCATTA,-0.0416
23,CAACCTCG,0.196
24,ATTTTGCA,-0.0911
25,CTTTATAC,0.303

row,Sequence,PBM E-score
1,CCACAGAC,-0.169
2,ATAGTTTC,-0.0466
3,GTACGGGA,0.389
4,AATACGGG,0.229
5,AAAATGGC,-0.0658
6,TGAAATCA,-0.103
7,AACGAAAC,0.37
8,CCGTACAG,0.418
9,CGGGCTAG,-0.117
10,GCACAAAC,0
11,ATGAACGC,0.14
12,CAACAAGC,-0.163
13,GCCGCGTA,0.271
14,CATACAAA,0.114
15,CGTTCAAC,0.382
16,GTTACGAA,0.409
17,ACGAGCGA,0.379
18,ATGGACCA,0.0213
19,CTGTTTAC,0.142
20,TGTACAAA,0.0122
21,CACGACGC,0.0689
22,CTGTACCA,-0.134
23,TGAACTCA,-0.00504
24,CCGCTGGA,-0.0874
25,CGCGTACC,0.302

row,Sequence,PBM E-score
1,GGGTCGTA,0.42
2,CGCATTTA,0.0301
3,AAGATTGA,-0.156
4,ATACGCAG,0.352
5,CACGTTAA,0.131
6,GGTATAAC,0.135
7,GGTACGTA,0.313
8,GGAAACGA,0.428
9,ATGGTCTG,-0.129
10,AATGTCGC,0.0832
11,AGTAAACA,0.0452
12,CCGATACA,0.159
13,TTCGAGAA,0.109
14,AACGATGC,0.352
15,AGTTAGCA,-0.0102
16,GACCCCAA,-0.0347
17,TAATCGAA,0.226
18,GGTATGAA,0.0119
19,CGCCTTGC,-0.288
20,ACACTACC,-0.098
21,AACATCAT,-0.094
22,ATAAGATA,0.146
23,AAACGGCC,0.359
24,GTCGTAAA,0.477
25,CAGGTCGC,0.0637

row,Sequence,PBM E-score
1,GCATACGA,0.47
2,AGTAAACG,0.442
3,TCGTTCCA,0.46
4,ATCAATCA,0.0322
5,ACGAGTCT,0.293
6,ACAACTAC,-0.129
7,AAAACTCA,-0.0631
8,AGCCGTAC,0.346
9,CAGGTACC,-0.112
10,CTACAAGA,-0.194
11,ATATCGTG,0.0382
12,CAATACGG,0.196
13,AACGATCA,0.379
14,GCTCTCAC,-0.32
15,AGGCCAAG,-0.17
16,CAAACGTA,0.259
17,ACGGTACC,0.0672
18,ACTCAGTC,-0.097
19,CCAGGATA,0.0403
20,CTCGCTGA,-0.136
21,AGCCAAAA,-0.178
22,AAGGTACG,0.393
